# Screening data from PubChem.
# Only some compounds are listed: those with a hit (about 6% of all), similar ones and a draw of the others.
# Tau fibril ThT: tau fibrillization inhibition (ThT binding) | P10636 | recombinant tau K18 P301L, heparin-induced fibrillization, ThT fluorescence | Potency, µM (top dose mostly 57.4 µM), for the others: top-dose activity, negative = inhibition, hits mostly inhibitors | 270,000 tested, 2.1% active | AID 1460; further: nearly all actives have a fitted effect of over 55% in size
# Target sequence (P10636 561-689 P618L limits assumed): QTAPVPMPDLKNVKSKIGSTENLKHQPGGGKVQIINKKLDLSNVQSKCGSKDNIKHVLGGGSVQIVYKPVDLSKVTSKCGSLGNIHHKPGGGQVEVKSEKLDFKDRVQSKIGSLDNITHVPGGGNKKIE
#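 Aggregation was driven by heparin (20 uM final) acting on recombinant tau […] bearing P301L in 100 mM sodium acetate pH 7; fibrils were detected with Thioflavin T.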
# PLK1 PBD inh: inhibitors of human PLK1 polo-box domain binding | P53350 | Potency, µM, for the others: max response, negative = inhibition, hits mostly inhibitors | 360,000 tested, 2.8% active | Plk1 PBD binding of FITC phosphopeptide, fluorescence polarization; further: series mostly up to about 57 µM; nearly all actives have a fitted effect of over 65% in size
# Tau fluor counter: counter-screen for tau fibril formation inhibitors. tau K18 P301L (four-repeat tau fragment) Alexa594 fluorescence, heparin fibrillization. Potency, µM (top dose mostly 57.7 µM), inactives show at the top dose activity change, negative = decrease. 280,000 tested, 0.93% active; further: nearly all actives have a fitted effect of over 55% in size
#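 Human K18 P301L tau (15 uM unlabeled plus 0.24 uM Alexa 594-labeled, final) in 100 mM sodium acetate pH 7 was mixed with compound and 20 uM heparin and incubated 6 hr at 37 C.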
# Tau FP inhib: inhibitors of human tau fibril formation; P10636; K18 P301L tau heparin fibrillization, Alexa594 FP, 6 h; Potency, µM (series often up to 57.7 µM), for inactives: at the highest dose activity, negative = inhibition, hits mostly inhibitors; 280,000 tested, 0.39% active; AID 1468; further: nearly all actives have a fitted effect of over 55% in size
#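 Steps: dispense K18 P301L tau (15 uM plus 0.24 uM Alexa 594 tracer, final) in pH 7 sodium acetate; add compound; add heparin (20 uM final); incubate 6 hr, 37 C; add ThT (30 uM final); after 1 hr ambient, read FP.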
# VDR inhibitor: blocks the human vitamin D receptor | P11473 | VDR-SRC2-3 peptide fluorescence polarization, 2 h | Potency, µM, for the others: max response, negative = inhibition, usual class: inhibitors | 400,000 tested, 0.93% active | AID 504847
# Target sequence (P11473 whole entry, looked up): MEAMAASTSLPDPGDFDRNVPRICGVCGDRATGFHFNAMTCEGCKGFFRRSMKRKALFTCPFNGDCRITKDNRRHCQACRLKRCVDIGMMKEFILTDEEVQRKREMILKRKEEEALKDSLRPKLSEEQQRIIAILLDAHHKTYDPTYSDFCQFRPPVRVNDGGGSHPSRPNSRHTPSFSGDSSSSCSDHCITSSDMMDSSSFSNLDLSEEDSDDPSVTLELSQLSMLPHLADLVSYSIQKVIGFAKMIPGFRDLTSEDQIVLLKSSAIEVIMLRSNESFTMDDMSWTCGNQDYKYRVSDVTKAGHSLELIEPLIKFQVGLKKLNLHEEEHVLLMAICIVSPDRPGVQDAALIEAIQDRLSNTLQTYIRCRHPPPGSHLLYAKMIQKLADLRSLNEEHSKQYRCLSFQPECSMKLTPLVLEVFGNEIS
#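 Fluorescence polarization assay of small-molecule disruption of VDR binding to coregulator peptide SRC2-3. Compounds and controls pin-transferred, then read after 2 h incubation at ambient room temperature.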
# Sfp inh: blocks B. subtilis Sfp PPTase activity; Q9F4F7; Biochemical Sfp PPTase activity, qHTS; Potency, µM, inactives show largest response in the series, negative = inhibition, actives largely listed as inhibitors; 310,000 tested, 3.5% active;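 further: the enzyme is Sfp with the accession as filed and its product quenches rhodamine fluorescence; 0% = enzyme reaction without inhibitor and -100% = no enzyme wells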
#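 Step 1, compound plus 15 nM Sfp-PPTase, 15 min, room temperature. Step 2, add rhodamine-CoA (5 uM) and BHQ-2-YbbR (12.5 uM). Step 3, read 525/598 nm fluorescence at 0 and 30 min.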
# Active calls of the source: *; ? = inconclusive; . = no result shown; ! = not confirmed by another sample; [ ] = another dose, or the depositor's remark. The call rests on the fitted dose curve; in most records, active means well fitted curve in the direction sought with a large enough effect; inconclusive means small, poorly fitted or top-dose-only effect, or another doubt; inactive means no such curve, though single readings can be large; an effect the other way counts as inactive or inconclusive. Unless noted, on the % scale 0 is the no-effect control and ±100 the full control effect; potency means the concentration at half of the fitted maximal effect.
SMILES,Tau fibril ThT,PLK1 PBD inh,Tau fluor counter,Tau FP inhib,VDR inhibitor,Sfp inh
CN(C)S(=O)(=O)n1cc(/C=C(\NC(=O)c2ccccc2F)C(=O)N2CCCCC2)c2ccccc21,.,1%,.,.,.,.
CC(C)CCN1NC2(CCCC(C)C2)NC1=S (centres undefined),-10%,1%,-10%,0%,1%,71µM*
COc1cc2c[n+](C)c3c4ccccc4ccc3c2cc1OC,.,-8%,.,.,-9%,.
COc1cc(NC(=O)Nc2ccccc2OC)c(OC)cc1NC(=O)CN1CCCCC1,?,0%,?,?,0%,10%
CC1CC(C)CN(CCOCCSc2ccc(Cl)cc2)C1 (centres undefined),9%,3%,1%,-4%,10%,56µM*
Cc1ccc(N2NC(=O)/C(=C/c3ccc(-c4ccc(Cl)c(C(=O)O)c4)o3)C2=O)cc1C,?,?,-22%,-5%,5%,11%
CCc1ccccc1-n1nnc(-c2nc(-c3ccccc3F)no2)c1C,5%,.,-7%,-8%,15%,.
Nc1c(C(=O)Nc2ccc(Cl)cc2F)sc2nc(-c3cccs3)ccc12,?,.,2.2µM*[quencher],-12%,8%,.
CCOC(=O)c1c(CSC(=N)N)n(-c2ccc(C)cc2)c2cc(Br)c(OC(C)=O)cc12,?,-8%,-30%,-15%,-10%,45µM*
Cc1cccc(OCC(=O)N/N=C/c2ccc(N(C)C)cc2)c1,3.5µM*,-7%,-29%,7%,5%,-2%
O=C(O)c1cccc(N2C(=O)/C(=C/c3ccc(SCc4ccc(Cl)cc4)o3)SC2=S)c1,16µM*,?,?,?,-30%,40µM*
O=C1NCN(c2ccccc2)C12CCN(CCCC(c1ccc(F)cc1)c1ccc(F)cc1)CC2,?,-20%,?,?,-4%,79µM*!
CN(C)CCNC(=O)/C(=C/c1ccc(-c2ccc(Cl)cc2)o1)NC(=O)c1ccccc1,-8%,-3%,-7%,-1%,-10%,-31%
O=C(CSc1ccccn1)Nc1nonc1[N+](=O)[O-],.,?,.,.,-6%,45µM*
CN1C/C(=C/c2cccnc2)C(=O)/C(=C/c2cccnc2)C1,?,-13%,-6%,?,45µM*,-9%
N/C(Cc1nc2ccccc2s1)=N\O,?,-7%,-19%,-2%,-6%,2%
Oc1oc(-c2ccccc2)nc1C=Nc1ccccc1,?,-13%,-28%,6%,-4%,-12%
CCN(CC)S(=O)(=O)c1ccc(O)c(NC(=O)COc2ccc(S(=O)(=O)N3CCOCC3)cc2)c1,.,24µM*,.,.,?,.
Cc1ccc(Cn2c(SCC(C)C)nc3c2c(=O)[nH]c(=O)n3C)cc1,5%,24µM*,2%,4%,-12%,35µM*
CN1c2ccsc2C(O)=C(C(=S)Nc2ccccc2)S1(=O)=O,?,21µM*,-11%,-10%,?,56µM*
CCC(C(=O)O)C1CCC(C)C(C(C)C(O)C(C)C(=O)C(CC)C2OC3(C=CC(O)[C@@]4(CC[C@](C)(C5CC[C@@](O)(CC)C(C)O5)O4)O3)C(C)CC2C)O1 (some centres undefined),-6%,.,-1%,-9%,-10%,25%
COC(=O)Nc1ccc([N+](=O)[O-])cc1OC,-1%,-2%,-3%,-6%,11%,15%
CCOc1ccc(S(=O)(=O)NCCN2CCOCC2)c2ccccc12,-8%,-11%,-12%,1%,22%,79µM*
Cc1ccnc(Nc2nc(-c3ccccc3)cs2)c1,.,1%,.,.,1%,7%
O=C(NCc1cccnc1)c1ccc(-c2ccccc2[N+](=O)[O-])o1,0%,-3%,-6%,-3%,17%,3%
SMILES,Tau fibril ThT,PLK1 PBD inh,Tau fluor counter,Tau FP inhib,VDR inhibitor,Sfp inh
c1ccc(CSc2ccc(-c3ccco3)nn2)cc1,-18%,-24%,-9%,-2%,-25%,32µM*
COc1ccc(S(=O)(=O)N2CCC[C@H]2C(=O)N2CCC[C@H]2C(=O)N[C@@H](C)c2ccccc2)cc1C,.,2%,.,.,.,.
COc1cccc(CN(C(=O)c2ccc([N+](=O)[O-])cc2)C2CCS(=O)(=O)C2)c1 (centres undefined),.,12µM*,.,.,?,5%
COc1ccc(C2=CSC3=NNC4(CCCCC4)NN23)cc1,22µM*,-15%,-26%,0%,-26%,-23%
O=C(COc1ccc(S(=O)(=O)N2CCOCC2)cc1)N1CCOCC1,.,-14%,.,.,?,.
O=C(c1ccccc1Cl)N1CCCC(c2nc3c(nnn3Cc3ccc(F)cc3F)c(=O)[nH]2)C1 (centres undefined),?,.,-15%,5%,-2%,.
O=C1C(N2CCOCC2)=C(n2nnc3ccccc32)C(=O)c2ccccc21,13µM*,-28%,?,?,-1%,-24%
COc1ccc(S(=O)(=O)NCCc2csc3nc(-c4ccc(OC)c(OC)c4)nn23)cc1C,-8%,.,-22%,-9%,6%,.
CN(C)c1ccc(NC(=S)NC23CC4CC(CC(C4)C2)C3)cc1,.,-14%,.,.,-1%,14%
CC(=O)c1c(C)[nH]c(C(=O)/C(C#N)=C/c2cccc(C)c2)c1C,.,6µM*,.,.,-24%,-11%
O=C(Cn1cccc1C(=O)c1ccccc1)NCc1cccc(Cl)c1,-10%,24µM*,-18%,-6%,-21%,-3%
Cc1oc(C(C)(C)C)cc1C(=O)NC(Cc1ccccc1)C(=O)O (centres undefined),5%,-8%,1%,-1%,-15%,20%
CCOC(=O)c1c(C)[nH]c(C(=O)OCc2ccccc2)c1C,.,1%,.,.,9%,22%
Cc1ccsc1C1C(C#N)=C(N)OC2=C1C(=O)CCC2 (centres undefined),-7%,?,-1%,-1%,16%,56µM*
N#CC1=C(S)N(c2ccccc2)C(c2ccco2)NC1=O (centres undefined),4%,8%,-10%,-12%,-7%,?
CC(=O)Nc1ccc(S(=O)(=O)Oc2ccc(C(=S)N3CCCCC3)cc2)cc1,-12%,?,?,?,?,-28%
Cc1[nH]n(-c2ccccc2)c(=S)c1C=Nc1cccc([N+](=O)[O-])c1,22µM*,3.4µM*,-23%,?,22µM*,-92%
CCOc1ccccc1Oc1cn[nH]c1-c1ccc(O)cc1O,.,0%,.,.,11%,5%
CCCCNC(=O)C1(C)CCCCN1Cc1ccc2ccccc2c1 (centres undefined),.,-14%,.,.,.,.
CCCSc1ncc(Cl)c(C(=O)Nc2nc3ccc(C)cc3s2)n1,-9%,.,-12%,-10%,13%,.
Cc1ccc(-c2csc3nc4cc(C(=O)NC5CCC(O)CC5)ccc4c(=O)n23)cc1 (centres undefined),-8%,-22%,2%,-3%,-8%,56µM*
CC1CN(C(=O)N2CCC(C(=O)NCCCc3ccccc3)CC2)c2ccccc2O1 (centres undefined),-11%,.,-14%,?,14%,.
Cc1cc(C)c(C(=O)c2ccccc2C(=O)O)c(C)c1,.,-11%,.,.,.,.
